Test results as given in PubChem BioAssay (NCATS).
Inconclusive results are not listed. Activity calls are given as the source filed them. The call rests on the fitted dose curve; in most records, active means well fitted curve in the direction sought with a large enough effect; inconclusive means small, poorly fitted or top-dose-only effect, or another doubt; inactive means no such curve, though single readings can be large; an effect the other way counts as inactive or inconclusive.

Key:
[1] = molecular target: Glutathione peroxidase 1 (Homo sapiens) (UniProt P07203); assay: Primary qHTS Assay for Inhibitors of Recombinant Selenoprotein Glutathione Peroxidase 1 (GPX1) (AID 1845191); further: nearly all actives have a fitted effect of over 65% in size; on activity, negative = inhibition: on the % scale 0 is the no-effect control and ±100 the full control effect
Chain of Glutathione peroxidase 1 (Homo sapiens) (P07203 whole entry, looked up): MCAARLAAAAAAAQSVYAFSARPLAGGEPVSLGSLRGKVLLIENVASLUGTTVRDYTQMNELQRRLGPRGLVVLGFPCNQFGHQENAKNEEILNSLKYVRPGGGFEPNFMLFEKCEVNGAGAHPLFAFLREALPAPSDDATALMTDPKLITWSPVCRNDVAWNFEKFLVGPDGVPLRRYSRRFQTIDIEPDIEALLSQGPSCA
In short: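 10 nM GPX1 + cpd, 30 min RT; start w/ 1 mM GSH, 0.5 mM cumene hydroperoxide, 0.5 mM NADPH, 100 nM GR, 0.01% BSA; buffer 50 mM Tris-HCl pH 7.5, 2 mM EDTA, 150 mM NaCl; Fl 340/450, 0 & 15 min.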

[2] = molecular target: Phospholipid hydroperoxide glutathione peroxidase GPX4 (Homo sapiens) (UniProt P36969); assay: Primary qHTS Assay for Inhibitors of Recombinant Selenoprotein Glutathione Peroxidase 4 (GPX4) (AID 1845192); further: nearly all actives have a fitted effect of over 65% in size; on activity change, negative = inhibition: series mostly up to about 50 µM; on the % scale 0 is the no-effect control and ±100 the full control effect
Chain of Phospholipid hydroperoxide glutathione peroxidase GPX4 (Homo sapiens) (P36969 whole entry, looked up): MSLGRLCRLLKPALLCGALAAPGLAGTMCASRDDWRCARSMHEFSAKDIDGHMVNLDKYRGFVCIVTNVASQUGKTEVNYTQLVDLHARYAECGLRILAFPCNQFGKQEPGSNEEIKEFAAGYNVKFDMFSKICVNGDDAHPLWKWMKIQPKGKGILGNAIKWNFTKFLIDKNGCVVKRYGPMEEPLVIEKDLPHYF
In short: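 NADPH consumption, followed by fluorescence at 340/450 nm between 0 and 15 min, reports GPX4 activity via coupled glutathione reductase (100 nM). Enzyme 200 nM was pre-exposed to compound 30 min; 0.5 mM cumene hydroperoxide and 1 mM GSH served as substrates.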

[3] = molecular target: Luciferin 4-monooxygenase (Photinus pyralis) (UniProt P08659); assay: Primary firefly luciferase (FLuc) qHTS assay for identification of artifact compounds. (AID 1845220); further: nearly all actives have a fitted effect of over 60% in size; further: potency means the concentration at half of the fitted maximal effect;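 on activity change, negative = inhibition: series mostly up to about 54 µM; plate controls were DMSO vehicle for no effect and no enzyme for full effect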
In short: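 Cell-free, 1536-well qHTS. Buffer pH 7.6 with 0.01% Tween-20 and 0.05% BSA; 10 uM D-luciferin, 10 uM ATP; 10 nM P. pyralis luciferase; luminescence after 5 min.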

[4] = Primary fluorescence-based thiol-reactive (MSTI) qHTS assay for identification of artifact compounds. (AID 1845221);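 further: series mostly up to about 54 µM; thiol-reactive compounds lower the probe fluorescence signal; nearly all actives have a fitted effect of over 65% in size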
In short: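 Probe: MSTI 4 uM, PBS pH 7.4, 2% DMSO. Incubation 1 h, RT, light-protected. Readout fluorescence 525/598 nm.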

[5] = tested on: Nanoluciferase (engineered Oplophorus gracilirostris luciferase); assay: Primary Nanoluciferase (NLuc) qHTS assay for identification of artifact compounds. (AID 1845222);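 further: series mostly up to about 54 µM; 0% = DMSO and -100% = no enzyme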
In short: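 Compounds are pinned into diluted (1:55) conditioned medium of NLuc-expressing S16 cells and held 15 min at room temperature protected from light. Nano-Glo substrate follows, and luminescence is read 5 min later.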

[6] = Primary redox qHTS assay for identification of artifact compounds. (AID 1845223);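 further: 0% = DMSO and 100% = reference compound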
In short: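 Amplex Red (25 uM) and HRP (250 mU/mL) in HBSS, with compounds for 15 min, then 250 uM DTT for 30 min, room temperature, dark. Fluorescence 525/598 nm read; normalized to DMSO and 10 uM DA3003; Hill fit.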

Cc1cc(-c2cnc(N)c3c(-c4ccc5scnc5c4)csc23)n(C)n1
inactive: Potency [1] | Potency [2] | Potency [3] | Potency [4] | Potency [5] | Potency [6]

Cc1ccc(NC(=O)c2ccc(CN3CCNCC3)cc2)cc1Nc1nccc(-c2cccnc2)n1
active: Potency [3] 6.75 µM
inactive: Potency [1] | Potency [2] | Potency [4] | Potency [5] | Potency [6]

C/C=C/C=C/C=C/C(=O)O[C@@H]1C=C2COC(=O)[C@]2(O)[C@@]2(C)CCCC(C)(C)[C@H]12
inactive: Potency [1] | Potency [2] | Potency [3] | Potency [4] | Potency [5] | Potency [6]

C/C1=C\[C@@H](C)C[C@@H](C)[C@@H](Cc2cnco2)OC(=O)/C(C)=C/[C@@H](C)C[C@@H](C)[C@@H](Cc2cnco2)OC1=O
inactive: Potency [1] | Potency [2] | Potency [3] | Potency [4] | Potency [5] | Potency [6]

O=C(Nc1ccccc1Cl)c1cnc2ccc(C3CCNCC3)cn12
inactive: Potency [1] | Potency [2] | Potency [3] | Potency [4] | Potency [5] | Potency [6]

COc1ccc(CNCc2cccc3ccccc23)cc1
inactive: Potency [1] | Potency [2] | Potency [3] | Potency [4] | Potency [5] | Potency [6]

CC(C)C[C@H](CO)Nc1nc(S[C@@H](C)c2ccccc2)nc2nc(N)sc12
inactive: Potency [1] | Potency [2] | Potency [3] | Potency [4] | Potency [5] | Potency [6]

Cc1ccccc1CN1CCn2c1nc1c(c2=O)CN(Cc2ccccc2)CC1
inactive: Potency [1] | Potency [2] | Potency [3] | Potency [4] | Potency [5] | Potency [6]

O=C(CN1C2=NCCN2c2ccccc21)c1ccc(-c2ccccc2)cc1
inactive: Potency [1] | Potency [2] | Potency [3] | Potency [4] | Potency [5] | Potency [6]

Cc1cc(-c2nc(-c3ccc(OC(F)(F)F)cc3)no2)nn1Cc1ccnc(N2CCN(C3CC3)CC2)c1
inactive: Potency [1] | Potency [2] | Potency [3] | Potency [4] | Potency [5] | Potency [6]

CC(C)(N)c1ncc(-c2ccc(OC(F)(F)F)cc2)[nH]1
inactive: Potency [1] | Potency [2] | Potency [3] | Potency [4] | Potency [5] | Potency [6]

C=CCC1=C[C@]2(OC)[C@H](C)[C@@H](c3ccc4c(c3)OCO4)O[C@]2(OC)CC1=O
inactive: Potency [1] | Potency [2] | Potency [3] | Potency [4] | Potency [5] | Potency [6]

COC1=CC(=O)C[C@@H](C)[C@@]12Oc1c(Cl)c(OC)cc(OC)c1C2=O
inactive: Potency [1] | Potency [2] | Potency [3] | Potency [4] | Potency [5] | Potency [6]

CNc1cc2[nH]c(=O)n(-c3ccc(NC(=O)NS(=O)(=O)c4ccc(Cl)s4)cc3)c(=O)c2cc1F
inactive: Potency [1] | Potency [2] | Potency [3] | Potency [4] | Potency [5] | Potency [6]

NC(=O)c1ccccc1Nc1ccnc(Nc2cccc(O)c2)n1
inactive: Potency [1] | Potency [2] | Potency [3] | Potency [4] | Potency [5] | Potency [6]

C=C1C(=O)O[C@@H]2[C@H]1CC[C@H](C)C(CCC(=O)O)C2(C)O (some centres not stated)
inactive: Potency [1] | Potency [2] | Potency [3] | Potency [4] | Potency [5] | Potency [6]

CCc1cnc(N2CCC(c3nc(COc4ccc(-n5cnnn5)cc4)cs3)CC2)nc1
inactive: Potency [1] | Potency [2] | Potency [3] | Potency [4] | Potency [5] | Potency [6]

COc1ccccc1N1CCN(c2ncnc3n[nH]c(Br)c23)CC1
inactive: Potency [1] | Potency [2] | Potency [3] | Potency [4] | Potency [5] | Potency [6]

C=C1CO[C@@]2(O[C@H]3CC4C5CC=C6C[C@@H](O)C[C@@H](O[C@@H]7OC[C@H](O)[C@H](O[C@@H]8OC[C@@H](O)[C@H](O)[C@H]8O)[C@H]7O[C@@H]7O[C@@H](C)[C@H](OC(C)=O)[C@@H](OC(C)=O)[C@H]7OC(C)=O)[C@]6(C)C5CC[C@]4(C)[C@@H]3[C@@H]2C)[C@@H](O)[C@H]1OC1OC(C)C(O)C(O)C1O (some centres not stated)
inactive: activity, negative = inhibition [1] 0.917% [at 9.52 µM] | outcome [2] inactive [at 9.73 µM] | outcome [3] inactive [at 11.6 µM] | activity change, negative = thiol reactive [4] 69.1% [at 11.5 µM] | activity, negative = inhibition [5] 1.51% [at 11.6 µM] | redox activity (% of DA3003) [6] 7.69% [at 11.5 µM]

C[C@@H](N[C@H]1CCCC[C@@H]1NC(=O)c1ccc(Cl)cc1)c1cccc2ccccc12
inactive: Potency [1] | Potency [2] | Potency [3] | Potency [4] | Potency [5] | Potency [6]

C=C(C)C(=O)OC1CC(CO)CCC/C(CO)=C/C2OC(=O)C(=C)C21 (configuration not stated)
inactive: Potency [1] | Potency [2] | Potency [3] | Potency [4] | Potency [5] | Potency [6]

CC1OC(OC2C(O)COC(O[C@@H]3[C@@H](O)[C@@H](O)[C@H](OC4C(OC(=O)[C@]56CCC(C)(C)CC5C5=CCC7[C@@]8(C)C[C@H](O)[C@H](OC9OC(CO)C(O)C(O)C9O)[C@@](C)(CO)C8[C@H](O)C[C@@]7(C)[C@]5(C)CC6)OCC(O)C4O)O[C@H]3C)C2O)C(O)C(O)C1O (some centres not stated)
inactive: activity, negative = inhibition [1] -4.86% [at 9.52 µM] | activity change, negative = inhibition [2] -9.45% [at 9.73 µM] | activity change, negative = inhibition [3] -14.3% [at 11.6 µM] | activity change, negative = thiol reactive [4] 417% [at 11.5 µM] | activity, negative = inhibition [5] -5.56% [at 11.6 µM] | redox activity (% of DA3003) [6] 3.65% [at 11.5 µM]
